Measured values: the supplement of paper PMC12067926

Columns and labels:
Assay in all cases: relative growth (AUC of 72 h growth curve relative to DMSO control, dAUC) (ratio); higher = more growth (less inhibition), active = hit call of the paper
Conditions in all cases: 20 µM;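 active = growth AUC significantly below the DMSO wells by Dunnett test; inactive = the rest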
[1] = compound: C=CCOC(Cn1ccnc1)c1ccc(Cl)cc1Cl
In short: (§1)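 Each chemical was tested at 20 µM (1% DMSO) in 96-well plates seeded with a 1:100 dilution of cultures grown to carrying capacity in Luria–Bertani medium. These were isolates from Icelandic stream sediments and Silwood Park soil, as well as whole sediment communities. A plate reader took A600 readings hourly over 72 h, and three biological replicates were averaged. Relative growth (dAUC) is the spline-integrated area under the growth curve relative to the mean of the DMSO controls.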

[2] = compound: CC(=O)CC(c1ccccc1)c1c(O)c2ccccc2oc1=O
In short: as §1

[3] = compound: CC1COc2ccccc2N1C(=O)C(Cl)Cl
In short: as §1

[4] = compound: CCCCC(CC)CN1C(=O)[C@@H]2[C@H](C1=O)[C@@H]1C=C[C@H]2C1 (mixture of isomers)
In short: as §1

[5] = compound: CCCCCCCCc1c(CC)nc2ncnn2c1N
In short: as §1

[6] = compound: CCCCOCCOCCOCc1cc2c(cc1CCC)OCO2
In short: as §1

[7] = compound: CCCOC(=O)NCCCN(C)C
In short: as §1

[8] = compound: COC(=O)c1csc(C)c1S(=O)(=O)NC(=O)n1nc(OC)n(C)c1=O
In short: as §1

[9] = compound: Cc1ccc(C(C)NC(=O)[C@@H](NC(=O)OC(C)C)C(C)C)cc1
In short: as §1

[10] = compound: Cc1nn(C)c(Oc2ccccc2)c1/C=N/OCc1ccc(C(=O)OC(C)(C)C)cc1
In short: as §1

[11] = compound: Cn1cc(C(=O)Nc2ccc(F)cc2-c2ccc(Cl)c(Cl)c2)c(C(F)F)n1
In short: as §1

[12] = compound: Cn1cc(C(=O)Nc2ccccc2-c2cc(F)c(F)c(F)c2)c(C(F)F)n1
In short: as §1

[13] = compound: O=C(NCc1ncc(C(F)(F)F)cc1Cl)c1c(Cl)cccc1Cl
In short: as §1

[14] = compound: Oc1c(Cl)cc(Cl)c(Cl)c1Cc1c(O)c(Cl)cc(Cl)c1Cl
In short: as §1

[15] = compound: S=C([S-])NCCNC(=S)[S-].S=C([S-])NCCNC(=S)[S-].[Mn+2].[Zn+2]
In short: as §1

[16] = compound: c1ccc2[nH]c(-c3cscn3)nc2c1
In short: as §1

Row | Target | relative growth [1] | relative growth [2] | relative growth [3] | relative growth [4] | relative growth [5] | relative growth [6] | relative growth [7] | relative growth [8] | relative growth [9] | relative growth [10] | relative growth [11] | relative growth [12] | relative growth [13] | relative growth [14] | relative growth [15] | relative growth [16]
1 | Pseudomonas 2 (Pseudomonas vancouverensis) | 0.914 (inactive) | 1 (inactive) | 0.989 (inactive) | 1.01 (inactive) | 0.969 (inactive) | 0.974 (inactive) | 0.987 (inactive) | 1.02 (inactive) | 0.996 (inactive) | 1.11 (inactive) | 0.967 (inactive) | 1.01 (inactive) | 0.98 (inactive) | 0.0738 (active) | 0.947 (inactive) | 0.959 (inactive)
2 | Serratia 1 (Serratia sp. 2015-2462-01) | 0.919 (inactive) | 0.952 (inactive) | 0.946 (inactive) | 0.932 (inactive) | 0.971 (inactive) | 0.954 (inactive) | 0.979 (inactive) | 0.99 (inactive) | 0.955 (inactive) | 0.973 (inactive) | 0.949 (inactive) | 1.02 (inactive) | 0.994 (inactive) | 0.00199 (active) | 1.06 (inactive) | 0.982 (inactive)
3 | Pseudomonas 6 (Pseudomonas sp.) | 0.901 (inactive) | 1.13 (inactive) | 1.09 (inactive) | 1.1 (inactive) | 0.937 (inactive) | 1.14 (inactive) | 0.948 (inactive) | 1.09 (inactive) | 1.12 (inactive) | 1.09 (inactive) | 0.974 (inactive) | 1.04 (inactive) | 1.05 (inactive) | 0.0758 (active) | 0.926 (inactive) | 0.884 (inactive)
4 | Sphingomonas 2 (Sphingomonas sp.) | 0.991 (inactive) | 1.2 (inactive) | 1.09 (inactive) | 1.07 (inactive) | 1.13 (inactive) | 0.821 (inactive) | 0.956 (inactive) | 1.14 (inactive) | 1.08 (inactive) | 1.14 (inactive) | 0.555 (active) | 1.02 (inactive) | 1.09 (inactive) | 0.0196 (active) | 0.975 (inactive) | 1.02 (inactive)
5 | Arthrobacter 3 (Arthrobacter sp.) | 0.33 (active) | 0.933 (inactive) | 1.01 (inactive) | 1.02 (inactive) | 0.981 (inactive) | 1.02 (inactive) | 1.02 (inactive) | 1.04 (inactive) | 0.922 (inactive) | 1 (inactive) | 0.725 (inactive) | 0.968 (inactive) | 0.978 (inactive) | 0.0157 (active) | 0.821 (inactive) | 0.921 (inactive)
6 | Community 4 | 0.814 (inactive) | 0.952 (inactive) | 0.85 (inactive) | 0.807 (inactive) | 0.98 (inactive) | 0.824 (inactive) | 0.992 (inactive) | 1.09 (inactive) | 0.867 (inactive) | 1.11 (inactive) | 0.837 (inactive) | 1.1 (inactive) | 0.943 (inactive) | 0.435 (active) | 1.13 (inactive) | 0.997 (inactive)
7 | Pseudomonas 3 (Pseudomonas mandelii) | 1.01 (inactive) | 1.06 (inactive) | 1.07 (inactive) | 1.05 (inactive) | 0.984 (inactive) | 1.04 (inactive) | 1.04 (inactive) | 1.04 (inactive) | 1.08 (inactive) | 1.09 (inactive) | 1.03 (inactive) | 1 (inactive) | 0.984 (inactive) | 0.00168 (active) | 0.907 (inactive) | 0.96 (inactive)
8 | Community 10 | 0.783 (inactive) | 0.872 (inactive) | 0.795 (inactive) | 0.665 (inactive) | 0.99 (inactive) | 0.777 (inactive) | 1.02 (inactive) | 0.965 (inactive) | 0.84 (inactive) | 0.714 (inactive) | 0.742 (inactive) | 1.03 (inactive) | 0.996 (inactive) | 0.51 (active) | 1.11 (inactive) | 1.16 (inactive)
9 | Hymenobacter 1 (Hymenobacter glaciei) | 0.768 (inactive) | 1.08 (inactive) | 0.952 (inactive) | 0.932 (inactive) | 1.05 (inactive) | 0.845 (inactive) | 1.07 (inactive) | 1.08 (inactive) | 0.999 (inactive) | 1.06 (inactive) | 0.927 (inactive) | 0.91 (inactive) | 1 (inactive) | 0.00356 (active) | 0.998 (inactive) | 0.917 (inactive)
10 | Aeromonas 2 (Aeromonas sobria) | 0.874 (inactive) | 0.948 (inactive) | 0.962 (inactive) | 0.971 (inactive) | 0.986 (inactive) | 0.986 (inactive) | 0.999 (inactive) | 1.01 (inactive) | 0.993 (inactive) | 1.03 (inactive) | 0.936 (inactive) | 0.987 (inactive) | 0.974 (inactive) | 0.00514 (active) | 0.907 (inactive) | 0.973 (inactive)
11 | Pseudomonas 4 (Pseudomonas peli) | 0.952 (inactive) | 0.978 (inactive) | 0.938 (inactive) | 0.959 (inactive) | 0.99 (inactive) | 0.961 (inactive) | 0.995 (inactive) | 1.03 (inactive) | 0.968 (inactive) | 1.01 (inactive) | 0.979 (inactive) | 0.992 (inactive) | 0.981 (inactive) | 0.00176 (active) | 0.927 (inactive) | 0.928 (inactive)
12 | Oryzobacter 1 (Oryzobacter terrae) | 0.0303 (active) | 1.04 (inactive) | 1.15 (inactive) | 1.27 | 1.07 (inactive) | 1.18 (inactive) | 1.02 (inactive) | 1.13 (inactive) | 1.09 (inactive) | 1.17 (inactive) | 1.12 (inactive) | 0.91 (inactive) | 1.06 (inactive) | 0.00191 (active) | 0.909 (inactive) | 1.15 (inactive)
13 | Community 8 | 0.913 (inactive) | 1.03 (inactive) | 1.03 (inactive) | 0.989 (inactive) | 1.07 (inactive) | 0.957 (inactive) | 1.03 (inactive) | 1.01 (inactive) | 0.972 (inactive) | 1.01 (inactive) | 0.943 (inactive) | 1.04 (inactive) | 1.02 (inactive) | 0.806 (inactive) | 1.13 (inactive) | 0.998 (inactive)
14 | Flavobacterium 2 (Flavobacterium succinicans) | 0.489 (active) | 0.983 (inactive) | 0.926 (inactive) | 0.916 (inactive) | 0.961 (inactive) | 0.976 (inactive) | 1.03 (inactive) | 1 (inactive) | 0.933 (inactive) | 0.952 (inactive) | 0.849 (inactive) | 0.962 (inactive) | 0.966 (inactive) | 0.0105 (active) | 1.13 (inactive) | 1.03 (inactive)
15 | Pseudomonas 5 (Pseudomonas baetica) | 0.962 (inactive) | 1.03 (inactive) | 1.08 (inactive) | 0.989 (inactive) | 1 (inactive) | 1.01 (inactive) | 0.994 (inactive) | 1.04 (inactive) | 1.02 (inactive) | 1.05 (inactive) | 0.995 (inactive) | 1.05 (inactive) | 1.05 (inactive) | 0.501 (active) | 1.03 (inactive) | 0.951 (inactive)
16 | Pseudomonas 1 (Pseudomonas baetica) | 1.01 (inactive) | 1.09 (inactive) | 1.04 (inactive) | 1.13 (inactive) | 0.923 (inactive) | 1.04 (inactive) | 0.968 (inactive) | 1.1 (inactive) | 1.06 (inactive) | 1.14 (inactive) | 1.15 (inactive) | 0.984 (inactive) | 1.04 (inactive) | 0.559 (active) | 0.921 (inactive) | 0.944 (inactive)
